Inconclusive results are not listed. Active and inactive are the calls of the source. Unless noted, calls come from the whole dose curve; as a rule, active = well fitted curve in the direction sought with a large enough effect in the repeat runs; inconclusive = weak or mixed curves; inactive = no such curve, though single readings can be large; an effect the other way counts as inactive or inconclusive.
Assays:
[1] = qHTS assay to identify small molecule antagonists of the estrogen receptor alpha (ER-alpha) signaling pathway using the BG1 cell line in the presence of 0.1 nM 17-beta-estradiol - cell viability counter screen (AID 1259241); note: nearly all actives have a fitted effect of over 40% in size
Procedure, shortened: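 CellTiter-Fluor read (30 min, 37C) on ER-alpha/ERE-luc VM7Luc4E2 cells; 22 hr compound treatment; agonist 0.1 nM E2 final; same-well multiplex.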

[2] = qHTS assay to identify small molecule antagonists of the androgen receptor (AR) signaling pathway using the MDA cell line in the presence of 0.5 nM R1881 - cell viability counter screen (AID 1259242); note: nearly all actives have a fitted effect of over 45% in size
Procedure, shortened: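 Cells seeded at 3,000/well and allowed 5 hr at 37C, 0% CO2 before compound transfer and R1881 (0.5 nM final) addition; 16 hr later, live-cell protease fluorescence indicated cytotoxicity.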

[3] = qHTS assay to identify small molecule phospholipidosis (PLD) inducers (AID 1259344; active = well fitted curve in the direction sought with a large enough effect; an effect the other way counts as inactive or inconclusive)
Procedure, shortened: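 Phospholipid accumulation was scored by imaging: fixed, Hoechst-counterstained HepG2 cells stained with LipidTOX Red after 24 h compound exposure at 37 C. Read-outs were pit count and pit intensity per well or per cell, with amiodarone and DMSO controls.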

[4] = qHTS assay to identify small molecule HDAC inhibitors (AID 1259364); note: potency is the fitted concentration of half-maximal effect;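 note: wild-type HCT-116 cells with endogenous class I/II HDAC activity; nearly all actives have a fitted effect of over 45% in size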
Procedure, shortened: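 HCT-116 wt cells, 1,500/well, overnight attach. Compounds (DMSO) 2 h, 37 °C. HDAC-Glo I/II, 30 min RT. Luminescence.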

[5] = qHTS assay to identify small molecule HDAC inhibitors - cell viability counter screen (AID 1259365); note: series mostly up to about 92 µM; nearly all actives have a fitted effect of over 50% in size
Procedure, shortened: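 To flag cytotoxic hits, 1,500 wild-type HCT-116 cells per well, plated the day before, receive test compounds for 2hr at 37 C before CellTiter-Glo reagent and a luminescence read.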

[6] = qHTS assay to identify small molecule agonists of the sonic hedgehog signaling (Shh) pathway - cell viability counter screen (AID 1259366); note: nearly all actives have a fitted effect of over 50% in size
Procedure, shortened: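 Fluorescence from CellTiter-Fluor reports live cells in this counter screen. NIH/3T3-derived Gli1-Luc reporter cells receive test compounds for 24hr at 37C; reagent goes in at 23hr.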

[7] = qHTS assay to identify small molecule agonists of the sonic hedgehog signaling (Shh) pathway (AID 1259368; calls by dose curve;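 note: NIH/3T3-derived 3T3Gli1-Luc cells carrying a stable Gli1-driven firefly luciferase reporter; series mostly up to about 92 µM; nearly all actives have a fitted effect of over 15% in size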)
Procedure, shortened: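 Following a 24 hr incubation with DMSO-dissolved compounds at 37 C, 5% CO2, Gli1-Luc NIH/3T3-derived cells received luciferase reagent for 30 min at room temperature prior to luminescence measurement.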

[8] = qHTS assay to identify small molecule antagonists of the sonic hedgehog signaling (Shh) pathway - cell viability counter screen (AID 1259367); note: nearly all actives have a fitted effect of over 55% in size
Procedure, shortened: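 Viability was read by CellTiter-Fluor fluorescence in the same wells, reagent added 23 hr into compound treatment and incubated 1 hr at 37C. The 3T3 Gli1-Luc reporter cells (2,000/well) received conditioned medium after compound and ran 24 hr.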

Measured: Potency

c1ccc(CN2CCNCC2)cc1
not listed: [8]
inactive: all other assays above

O=C(O)C(F)(F)C(F)(F)C(F)(F)C(F)(F)C(F)(F)C(F)(F)C(F)(F)C(F)(F)C(F)(F)C(F)(F)F
not listed: [3] | [7]
inactive: all other assays above

CCOC(=O)CBr
not listed: [3]
inactive: all other assays above

COCC(C)N(C(=O)CCl)c1c(C)csc1C (centres undefined)
not listed: [8]
inactive: all other assays above

C=CC(=O)OCC(C)C
active: [4] 19.2 µM
inactive: [1] | [2] | [5] | [6]

O=C1CN=C(c2ccccc2)c2cc(Cl)ccc2N1CC1CC1
not listed: [8]
inactive: all other assays above

Source: PubChem BioAssay (Tox21)
